HT1080 IDH1KD tx – kills HT-1080 cells with IDH1 knockdown; HT-1080 IDH1 knockdown viability, ATP luminescence, 48 h; Potency, µM (doses to about 46.1 µM), for the others: top-dose activity, negative = toxicity, usual class: cytotoxic; 2% of 360,000 active;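 further: 0% = DMSO wells and -100% = cell-free medium wells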
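After a 2 h attachment period, IDH1KD HT-1080 cells took pin-transferred compound for 48 h at 37 °C; ATP-based luminescence after 10 min room-temperature reagent incubation reported viability.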
TDP1 cell CPT – DT40-hTDP1 cell growth loss with CPT; chicken DT40 Tdp1-/-;hTDP1 cells + 20 nM CPT, ATP luminescence, 48 h; Potency, µM (highest dose often 46.2 µM), inactives show at the highest dose activity change, negative = growth inhibition, most hits filed as inhibitors; 12% of 420,000 active; AID 686979; further: nearly all actives have a fitted effect of over 55% in size
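Chicken DT40 Tdp1-/- cells stably complemented with human TDP1 were seeded at 400 cells/well in medium containing 20 nM camptothecin, exposed to pin-transferred compounds, and grown at 37 °C for at least 48 hr. Viability was read as ATP luminescence.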
HT1080NT lethal – kills 2HG-producing HT-1080-NT fibrosarcoma cells. HT-1080-NT fibrosarcoma viability, CellTiter-Glo ATP luminescence, 48 h. Potency, µM (highest dose often 46.1 µM), for inactives: at the top dose activity, negative = less viability, usual class: cytotoxic. 1.6% of 360,000 active. AID 686970;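 further: NT is the 2HG producing partner of a matched IDH1 knockdown line; 0% = DMSO-treated cells and -100% = media-only wells without cells; nearly all actives have a fitted effect of over 55% in size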
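Read-out is CellTiter-Glo luminescence after 10 minutes at room temperature, following 48 hours' compound treatment of HT-1080-NT cells (750 cells/well, RPMI, 5% FBS, 37 degrees C).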
KB-3-1 cytotox – KB-3-1 parental cell cytotoxicity; KB-3-1 viability, CellTiter-Glo ATP luminescence, 72 h; Potency, µM (titrated, usually from 46.1 µM), usual class: cytotoxic; 1.4% of 400,000 active; AID 1347075; further: nearly all actives have a fitted effect of over 60% in size
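Multi-concentration cytotoxicity screen in KB-3-1 cells grown in DMEM lacking phenol red with 10% FBS. After 72 h at 37 °C with compound, ATP-dependent luminescence was recorded.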
TDP1 cell noCPT – qHTS for Inhibitors of human tyrosyl-DNA phosphodiesterase 1 (TDP1): qHTS in cells in absence of CPT. DT40 Tdp1-/- hTDP1 cells, no CPT, ATP luminescence, 48 h. Potency, µM (highest dose often 46.2 µM), for the others: at the highest dose activity change, negative = growth inhibition, most hits filed as inhibitors. 15% of 420,000 active; further: nearly all actives have a fitted effect of over 55% in size
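Camptothecin absent (DMSO only). Human TDP1-complemented DT40 knockout cells, 400 cells/well, 37 °C for minimum 48 hr; ATP measured via CellTiter-Glo, 30 min dark incubation, luminescence.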
KB-V1 MDR tox – KB-V1 MDR subline cytotoxicity; KB-V1 MDR cells viability, CellTiter-Glo, 72 h; Potency, µM (series often up to 46.1 µM), hits mostly cytotoxic; 3.4% of 400,000 active; AID 1347076; further: nearly all actives have a fitted effect of over 60% in size
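Cells of the MDR subline KB-V1 are plated, dosed with compound at multiple concentrations, and incubated 72 h at 37 degrees C; CellTiter-Glo is then added and luminescence read after 10 min.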
Numbers without * were called inactive; i = inactive; ? = inconclusive; nt = no result shown. Most compounds without a hit are left out; they make up all but 19% or so of the library. The call rests on the fitted dose curve; in most records, active means well fitted curve in the direction sought with a large enough effect; inconclusive means small, poorly fitted or top-dose-only effect, or another doubt; inactive means no such curve, though single readings can be large; an effect the other way counts as inactive or inconclusive. Unless noted, on the % scale 0 is the no-effect control and ±100 the full control effect; potency means the concentration at half of the fitted maximal effect.

SMILES	HT1080 IDH1KD tx	TDP1 cell CPT	HT1080NT lethal	KB-3-1 cytotox	TDP1 cell noCPT	KB-V1 MDR tox
O=C(CSc1nnc(CNC(=O)c2cccs2)o1)c1ccc(Cl)cc1	-7.3%	20.6µM*	-7.9%	i	?	i
COc1ccc(Cl)cc1CC=NNC(=O)c1ccncc1	19.5%	9.2µM*	4.2%	i	11.6µM*	i
Nc1c(C(=O)N2CCOCC2)sc2nc(N3CCOCC3)c3c(c12)CCCC3	-1.0%	?	8.6%	i	?	i
Cc1cccc(C)c1OCc1cc(C(=O)N(Cc2c(C)nn(C)c2C)C2CC2)no1	?	13µM*	-0.1%	i	8.2µM*	i
O=C(NCCCN1CCOCC1)c1ccccc1N1C(=O)[C@@H]2Cc3c([nH]c4ccccc34)C(c3cccc(Cl)c3)N2C1=O (some centres undefined)	?	9.2µM*	?	i	10.3µM*	i
CCC(C)/C=C/C1=CC2=C(Cl)C(=O)C3(C)OC(=O)C(C(=O)C(C)C(C)O)C3C2=CO1 (centres undefined)	-0.6%	11.6µM*	-1.0%	i	18.4µM*	i
Cc1nc2nc(SCC(=O)NC3CCC(C)CC3)nn2c(C)c1Cc1ccccc1 (centres undefined)	nt	18.4µM*	nt	i	?	i
C/C(=N\NC(N)=S)C1C2C3CC4C5CC(C42)C1C53 (centres undefined)	-7.5%	?	-23.6%	i	10.3µM*	?
CCOc1ccc(NCc2nc3ccccc3n2CCOc2ccc(C)cc2)cc1	nt	6.51µM*	nt	?	8.2µM*	?
CN(C)c1ccc(/C=N/NC(=O)C(=O)/C=C2\NC3(CCCC3)Cc3ccccc32)cc1	-16.4%	25.9µM*	-4.5%	i	20.6µM*	18.4µM*
O=C1CCCC2=C1C(c1ccco1)Nc1ccc3ccccc3c12 (centres undefined)	?	20.6µM*	-10.0%	i	18.4µM*	20.6µM*
COc1cc(NC(=O)CN2CCCN(S(=O)(=O)c3ccc(F)cc3)CC2)cc(OC)c1	nt	?	nt	i	?	i
C=CCc1ccc(OCCCN2CCCC(C)C2)c(OC)c1 (centres undefined)	-13.4%	-5.0%	5.5%	i	?	?
Cc1nnc(N2CCCC(C(=O)NCc3ccc(OC(C)C)cc3)C2)c2nn(-c3ccccc3)c(C)c12 (centres undefined)	?	?	?	i	?	i
COc1ccc(-c2nc3c4ccccc4n(CC(=O)Nc4cc(F)ccc4F)c(=O)n3n2)cc1	nt	-1.2%	nt	i	-27.8%	i
COc1cc(C2C(C#N)=C(N)N(Nc3ccccc3)C3=C2C(=O)CC(C)(C)C3)ccc1OCc1ccccc1 (centres undefined)	?	?	?	?	20.6µM*	i
S=c1cn[nH]c2ccccc12	1.8%	-10.5%	-2.7%	i	-29.5%	i
CCCCN1C(=O)C(CC(=O)NC2CCCCC2)CC(C(=O)N(C(C)C)C(C)C)=C1C (centres undefined)	7.9%	-23.5%	11.2%	i	?	i
Cc1ccc(S(=O)(=O)N2CCCC2)cc1[N+](=O)[O-]	-10.1%	1.4%	3.4%	i	-7.2%	i
Cc1nn(C)c(C)c1S(=O)(=O)N(CC(=O)Nc1ccc(F)cc1F)c1ccc(C(C)C)cc1	nt	?	nt	i	?	i
CS(=O)(=O)Nc1cccc(NC(=O)C2Cc3c(-c4ccccc4)ccnc3O2)c1 (centres undefined)	?	10.3µM*	2.31µM*	16.4µM*	7.31µM*	i
CC(=O)Nc1ccc(NC(=O)C(=O)c2cn(CC(=O)N3CCCC3)c3ccccc23)cc1	-15.5%	0.4%	0.5%	i	-21.1%	i
CC(C)Nc1nc(NCc2ccccc2)c2sccc2n1	?	9.2µM*	23.1µM*	?	18.4µM*	?
CCOC(=O)c1sc(NC(=O)c2cc3n(n2)C(C(F)(F)F)CC(c2cccs2)N3)c(C(=O)OCC)c1C (centres undefined)	-12.0%	?	-5.9%	i	13µM*	i
O=c1[nH]c(-c2ccccc2)ncc1OCc1ccccc1	19.8%	13µM*	10.7%	i	-21.6%	i
SMILES	HT1080 IDH1KD tx	TDP1 cell CPT	HT1080NT lethal	KB-3-1 cytotox	TDP1 cell noCPT	KB-V1 MDR tox
COc1cc(Cl)c(C)cc1NC(=O)c1sc2nc3n(c(=O)c2c1C)CCCCC3	nt	7.8%	nt	i	-5.7%	i
CCOc1ccc(-n2c(C)nc3cc(C(=O)NCC4CCCO4)ccc32)cc1 (centres undefined)	1.8%	-1.4%	1.1%	i	-13.8%	i
Cc1cccc(Cl)c1NC(=O)NCCCN1CCCCC1C (centres undefined)	15.3%	3.7%	16.5%	i	15.0%	i
O=C1NC[C@H](CCCCN2C[C@H](Cc3ccccc3)N(CC3CCCCC3)C(=O)C2=O)N(CC2CCCCC2)C1=O	?	?	13.1%	i	29.1µM*	i
O=C(NCc1ccc(Cl)c(Cl)c1)c1cc(C2CCCCN2C(=O)c2ccccn2)on1 (centres undefined)	-17.8%	10.3µM*	-4.6%	i	18.4µM*	i
COc1ccc(N=C(C)C2C(=O)c3ccccc3C2=O)cc1	17.9%	?	27.8%	i	?	i
